Tau fluor counter: counter-screen for tau fibril formation inhibitors; tau K18 P301L Alexa594 fluorescence, heparin fibrillization; Potency, µM (highest dose often 57.7 µM), inactives show at the highest dose activity change, negative = decrease; actives 0.93% (n = 280,000); further: nearly all actives have a fitted effect of over 55% in size
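Human K18 P301L tau (15 uM unlabeled plus 0.24 uM Alexa 594-labeled, final) in 100 mM sodium acetate pH 7 was mixed with compound and 20 uM heparin and incubated 6 hr at 37 C.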
Tau fibril FP: blocks human tau fibril formation measured by polarization | P10636 | K18 P301L tau heparin fibrillization, Alexa594 FP, 6 h | Potency, µM (titrated, usually from 57.7 µM), for inactives: at the top dose activity, negative = inhibition, actives largely listed as inhibitors | actives 0.39% (n = 280,000); further: nearly all actives have a fitted effect of over 55% in size
Target sequence (P10636 561-689 P618L limits assumed): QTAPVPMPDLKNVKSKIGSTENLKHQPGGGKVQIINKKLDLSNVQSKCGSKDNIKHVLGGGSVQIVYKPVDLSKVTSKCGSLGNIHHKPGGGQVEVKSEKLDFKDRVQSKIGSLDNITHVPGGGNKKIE
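Steps: dispense K18 P301L tau (15 uM plus 0.24 uM Alexa 594 tracer, final) in pH 7 sodium acetate; add compound; add heparin (20 uM final); incubate 6 hr, 37 C; add ThT (30 uM final); after 1 hr ambient, read FP.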
HPGD inh: HPGD (human) dehydrogenase inhibition | AID 894 | Potency, µM, without a hit: top-dose activity change, negative = inhibition, actives largely listed as inhibitors | purified HPGD, NADH fluorescence kinetic, PGE2 substrate | actives 4.3% (n = 150,000); active means well fitted inhibition curve with a large enough effect, not every such curve was filed as active; inconclusive means small, poorly fitted or top-dose-only effect, or another doubt; inactive means no such curve, though single readings can be large or run the other way
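20 nM HPGD preincubated 15 min at room temperature with compound in 50 mM Tris-HCl pH 8, 0.01% Tween 20. Started with 1 mM NAD+ and 30 uM prostaglandin E2; NADH fluorescence (360/450 nm) read 5 times over 30-s intervals, last minus first.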
KDM4E inh: JMJD2E (human) inhibition; actives 1.6% (n = 230,000); JMJD2E catalytic domain, FDH-coupled NADH fluorescence (FDH is formaldehyde dehydrogenase); Potency, µM (highest dose often 57.1 µM), for the others: top-dose activity change, negative = inhibition, usual class: inhibitors; B2RXH2; AID 2147; active means well fitted inhibition curve with a large enough effect, not every such curve was filed as active; inconclusive means small, poorly fitted or top-dose-only effect, or another doubt; inactive means no such curve, though single readings can be large or run the other way;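 further: 0% = wells with enzyme and -100% = buffer wells without enzyme; nearly all actives have a fitted effect of over 50% in size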
ALDH1A1 block: ALDH1A1 (human) enzyme inhibition; Purified ALDH1A1, NADH fluorescence, propionaldehyde substrate; Potency, µM (titrated, usually from 75.3 µM), for inactives: at the top dose activity, negative = inhibition, most hits filed as inhibitors; actives 7.3% (n = 220,000); P00352; active means well fitted inhibition curve with a large enough effect, not every such curve was filed as active; inconclusive means small, poorly fitted or top-dose-only effect, or another doubt; inactive means no such curve, though single readings can be large or run the other way;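 further: plate controls were no enzyme wells and a reference inhibitor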
Target sequence (P00352 whole entry, looked up): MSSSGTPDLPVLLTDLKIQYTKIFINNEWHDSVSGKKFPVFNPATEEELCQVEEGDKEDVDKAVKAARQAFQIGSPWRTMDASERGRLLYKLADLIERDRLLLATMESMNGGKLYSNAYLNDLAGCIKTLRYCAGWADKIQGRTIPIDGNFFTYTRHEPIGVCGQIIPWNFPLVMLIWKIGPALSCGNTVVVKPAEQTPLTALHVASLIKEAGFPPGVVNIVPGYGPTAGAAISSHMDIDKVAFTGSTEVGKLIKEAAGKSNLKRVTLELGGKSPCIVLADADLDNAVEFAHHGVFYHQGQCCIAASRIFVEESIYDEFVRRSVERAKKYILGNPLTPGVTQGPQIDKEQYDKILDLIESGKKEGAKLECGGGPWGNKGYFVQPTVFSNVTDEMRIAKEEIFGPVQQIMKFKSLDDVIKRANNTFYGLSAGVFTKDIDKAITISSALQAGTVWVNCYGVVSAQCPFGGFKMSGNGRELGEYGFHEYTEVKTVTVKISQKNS
Tau fibril ThT: blocks human tau fibril formation measured by thioflavin T; P10636; recombinant tau K18 P301L, heparin-induced fibrillization, ThT fluorescence; Potency, µM (series often up to 57.4 µM), for the others: at the highest dose activity, negative = inhibition, hits mostly inhibitors; actives 2.1% (n = 270,000); further: nearly all actives have a fitted effect of over 55% in size
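ThT emission at 510 nm, taken 1 hr after adding 30 uM dye, quantifies aggregates formed when 20 uM heparin acts on human tau K18 P301L for 6 hr at 37 C.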
The depositor's hits bear a star; ? = inconclusive; . = no result given; [ ] = dose if it differs, or a comment. Most compounds without a hit are left out; they make up all but 9.9% or so of the library. Unless noted, the call rests on the fitted dose curve; in most records, active means well fitted curve in the direction sought with a large enough effect; inconclusive means small, poorly fitted or top-dose-only effect, or another doubt; inactive means no such curve, though single readings can be large; an effect the other way counts as inactive or inconclusive. Unless noted, on the % scale 0 is the no-effect control and ±100 the full control effect; potency means the concentration at half of the fitted maximal effect.

SMILES | Tau fluor counter | Tau fibril FP | HPGD inh | KDM4E inh | ALDH1A1 block | Tau fibril ThT
Cc1nc(Nc2c(Cl)cccc2Cl)sc1C(=O)Nc1ccccc1 | -14% | -1% | -2% | -4% | 14µM* | -10%
Cc1cc(C(=O)NCc2ccco2)cs1 | 2% | -11% | 16µM* | -1% | ? | 0%
COc1ccc(S(=O)(=O)NCCSCc2cccs2)cc1 | -16% | -3% | -3% | 2% | 1µM* | -8%
CCc1c(-c2n[nH]c(=S)n2Cc2ccccc2)csc1C | -1% | -16% | 16µM* | 3% | 10µM* | 6%
COc1cc2[nH]c(Cl)c([N+](=O)[O-])c2cc1OC | ? | ? | . | 13µM* | . | 14µM*
O=C(NC(O)C(=O)c1ccccc1)c1cccs1 (stereo unspecified) | -12% | -2% | -8% | 8% | ? | ?
COc1ccc(Nc2c3c(nc4ccc(NC(=O)/C=C/c5cccc(OC)c5OC)cc24)CCCC3)cc1OC | ? | 8% | . | . | . | 14µM*
CCCCCOc1ccc(/C=c2\sc3nc(=O)c(-c4ccccc4)nn3c2=O)cc1OC | -10% | 4% | -16% | -2% | 11µM* | ?
CCOC(=O)C1CCN(C2=C(NS(=O)(=O)c3ccc(Cl)cc3)C(=O)c3ccccc3C2=O)CC1 | ? | -7% | . | -3% | . | ?
CCCC[C@@H]1C[C@H]1C(NC(=O)c1ccco1)c1ccc(Cl)cc1 (stereo partly specified) | -16% | 6% | -10% | -16% | -7% | ?
O=C(NC(=S)Nn1cnnc1)c1cccc(Br)c1 | 5% | 9% | 22µM* | 5% | 7.9µM* | -6%
CC(C)=CCC1=C(O)c2ccccc2C(=O)C1=O | ? | ? | -17% | ? | ? | 28µM*
CCOC(=O)c1c(-c2cccs2)csc1NC(=O)CNCCN1CCOCC1 | -8% | 13% | -12% | 22µM* | -4% | -17%
Cc1cc(C(=O)CSc2nncs2)c(C)n1-c1c(C)n(C)n(-c2ccccc2)c1=O | -1% | 2% | -3% | 1% | -1% | -6%
c1cc(-c2nnc3n2CCCCC3)ccn1 | 6% | -6% | -6% | 3% | 12% | 9%
CC(C)(C)c1ccc2c(c1)OC(C(=O)N/N=C/c1ccc([N+](=O)[O-])o1)CO2 (stereo unspecified) | ? | 13% | . | -6% | . | ?
O=C(CNC(=O)c1cccs1)N/N=C/c1ccc(O)cc1O | -2% | -5% | . | 3.2µM* | 0% | 1%
O=C(c1csnn1)N1CCC2(CCCN(Cc3cc(C(F)(F)F)cc(C(F)(F)F)c3)C2)CC1 | . | . | -4% | . | 14% | .
Cc1ccc(-n2cccc2/C=C2/C(=N)N3C(=NC2=O)SN=C3S(C)(=O)=O)cc1Cl | 1% | 9% | -15% | 22µM* | 18µM* | ?
Cc1nn2c(C(F)(F)F)cc(-c3ccc(Cl)cc3)nc2c1C(=O)N1CCOCC1 | 3% | -8% | ? | 0% | 11µM* | 5%
Cc1cccc(NC(=O)c2oc3ccccc3c2NC(=O)Cc2coc3ccc(C(C)C)cc23)c1 | -17% | ? | . | . | . | 10%
CN(C)S(=O)(=O)c1cccc(NC(=O)COC(=O)CNC(=O)c2ccccc2F)c1 | -9% | -7% | . | 1% | . | -4%
CCc1ccc(NCc2cc3cc4c(cc3n(CC(=O)Nc3ccc(F)cc3)c2=O)OCCO4)cc1 | ? | 13% | . | . | . | 3%
Nc1c(S(=O)(=O)c2cccc(Cl)c2)c2nc3ccccc3nc2n1/N=C/c1ccc(O)c(O)c1 | 5.6µM*[quencher] | ? | -17% | ? | 0% | ?
COc1cc(C2NC(=O)NC(O)(C(F)(F)F)C2C(=O)c2cccs2)ccc1O (stereo unspecified) | -5% | -4% | -7% | -1% | 22µM* | -8%
SMILES | Tau fluor counter | Tau fibril FP | HPGD inh | KDM4E inh | ALDH1A1 block | Tau fibril ThT
COC(=O)[C@@]1(Cc2ccc(OC)cc2)[C@H]2c3cc(C(=O)N(C)C)n(Cc4cc(F)c(F)c(F)c4)c3C[C@H]2CN1C(=O)c1ccccc1 | -13% | 5% | -12% | -12% | -1% | -18%
CC(OC(=O)Cc1ccc(Cl)cc1)C(=O)NCCC1=CCCCC1 (stereo unspecified) | -2% | 8% | -14% | -3% | -12% | -3%
CCOC(=O)C1CCCN(c2c(NCCN(C)Cc3ccccc3)c(=O)c2=O)C1 (stereo unspecified) | -12% | 0% | -8% | -1% | -7% | -12%
COc1ccc(NC(=O)CSc2nc3[nH]ncc3c(=O)n2-c2ccccc2OC)cc1OC | -20% | 7% | -12% | -2% | ? | -17%
Cc1cc(C(F)F)n2nc(C(=O)Nc3sc4c(c3C(N)=O)CCC4)nc2n1 | -5% | -2% | -20% | 1% | 16µM* | ?
CC(C)(C)c1ccc(-c2csc(NNC3=NCCCCC3)n2)cc1 | ? | ? | -13% | 8% | -15% | 16µM*
O=C(/C=C/c1ccc(Cl)cc1Cl)NCCSCc1ccccc1 | ? | ? | 14µM* | -11% | -10% | -4%
CC(C)(C)c1ccc(-c2nnc3sc(-c4ccccn4)nn23)cc1 | -22% | ? | 28µM* | -4% | ? | ?
COc1ccc2cc3c(N)c(C(=O)N4CCCC4)sc3nc2c1 | ? | 5% | ? | ? | ? | 11µM*
N#CCCn1cc(/C=C2\NC(=S)N(c3ccccc3)C2=O)c(-c2ccc(F)cc2)n1 | ? | 14% | . | -16% | 25µM* | -15%
Cn1nc(C(=O)Nc2cc(F)ccc2F)c2c1-c1ccccc1SC2 | 2% | 0% | . | . | . | 4%
Cc1cc(NC(=O)c2ccccc2)ncc1NC(=O)c1ccco1 | -8% | 6% | ? | -5% | 11µM* | -15%
Cc1ccc(NC(=O)c2cc(N3C(=O)C4CCCCC4C3=O)ccc2N2CCOCC2)cc1 (stereo unspecified) | -6% | 3% | . | 2% | 22µM* | -7%
Nc1ccccc1SCc1ccccc1 | -18% | -4% | . | -8% | 3% | -14%
COc1ccc(C(=O)OCC(=O)NCc2ccc3c(c2)OCO3)cc1[N+](=O)[O-] | 6% | -8% | -2% | 8% | 5µM* | 6%
CC(C)(C)N/N=C/c1cc(Cl)cc([N+](=O)[O-])c1O | -8% | 5% | -26% | 8% | 8% | -4%
O=C(COc1nsnc1N1CCOCC1)N/N=C/c1ccccc1O | -10% | 1% | ? | ? | ? | -6%
N#CC(c1ccc(Cl)cc1)c1ncc(C(F)(F)F)cc1Cl (stereo unspecified) | -10% | -10% | -8% | 0% | 6% | -7%
Cn1cc(S(=O)(=O)N2CCOCC2)cc1C(=O)Nc1ccc(Cl)c(C(F)(F)F)c1 | 5% | -5% | . | . | . | -3%

Source: PubChem (National Center for Advancing Translational Sciences (NCATS))
